Assay outcomes: PubChem, National Center for Advancing Translational Sciences (NCATS)
BRCA1 expr up – qHTS Assay to Identify Small Molecule Activators of BRCA1 Expression; Potency, µM (series often up to 46.1 µM), for inactives: at the top dose activation, actives largely listed as activators; actives 1.1% (n = 380,000); MCF7-BRCA1-FFLuc reporter, luminescence, 48 h; response scale: scaled: vehicle 0%, 10 µM genistein 100%; also: nearly all actives have a fitted effect of over 80% in size
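MCF7 cells carrying a BRCA1-firefly luciferase reporter (2000 cells/well, phenol-red free MEM) were attached for 2 h at 37 °C, then given compounds for 48 h. Luminescence was read 15 min after luciferase reagent; activity normalized to genistein (10 microM) and DMSO.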
Tb PFK inh – qHTS Assay to Find Inhibitors of T. brucei phosphofructokinase | ATP-dependent 6-phosphofructokinase (Trypanosoma brucei brucei), O15648 | T. brucei PFK, ADP-Glo luminescence | Potency, µM (doses to about 57.5 µM), for the others: top-dose activity, negative = inhibition, hits mostly inhibitors | actives 0.17% (n = 330,000);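 also: 0% = uninhibited 1x PFK enzyme wells and -100% = no-enzyme wells; nearly all actives have a fitted effect of over 60% in size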
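In TEA buffer at pH 8.0 with 5 mM MgCl2, enzyme (1.25 nM) converted F6P (0.5 mM) and ATP (0.1 mM) for 45 min at room temperature. ADP product was read by luciferase luminescence.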
PLK1 PBD block – qHTS for Inhibitors of PLK1-PDB (polo-like kinase 1 - polo-box domain): Primary Screen; Potency, µM, without a hit: max response, negative = inhibition, usual class: inhibitors; Serine/threonine-protein kinase PLK1 (Homo sapiens), P53350; actives 2.8% (n = 360,000); AID 720504, 2013; Plk1 PBD binding of FITC phosphopeptide, fluorescence polarization; also: series mostly up to about 57 µM; % is scaled to controls: 0 for no effect and ±100 for the full control effect; nearly all actives have a fitted effect of over 65% in size
VDR inh – Inhibitors of the vitamin D receptor (VDR): qHTS; Vitamin D3 receptor (Homo sapiens), P11473; VDR-SRC2-3 peptide fluorescence polarization, 2 h; Potency, µM, without a hit: max response, negative = inhibition, actives largely listed as inhibitors; actives 0.93% (n = 400,000); AID 504847, 2011; also: % is scaled to controls: 0 for no effect and ±100 for the full control effect
Target sequence (P11473 whole entry, looked up): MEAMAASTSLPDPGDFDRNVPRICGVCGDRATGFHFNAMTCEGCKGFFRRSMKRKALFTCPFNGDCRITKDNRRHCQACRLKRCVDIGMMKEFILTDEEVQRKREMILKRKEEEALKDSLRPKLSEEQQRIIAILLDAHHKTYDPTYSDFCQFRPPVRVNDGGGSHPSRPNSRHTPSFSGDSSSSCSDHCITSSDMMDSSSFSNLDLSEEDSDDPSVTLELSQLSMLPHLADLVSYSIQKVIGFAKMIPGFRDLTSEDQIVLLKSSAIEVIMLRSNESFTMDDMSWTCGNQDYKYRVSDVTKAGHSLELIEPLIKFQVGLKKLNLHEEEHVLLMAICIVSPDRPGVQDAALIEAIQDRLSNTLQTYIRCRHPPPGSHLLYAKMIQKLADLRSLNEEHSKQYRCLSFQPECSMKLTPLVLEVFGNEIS
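The screen uses fluorescence polarization to detect compounds that interfere with recruitment of the SRC2-3 coactivator peptide to VDR; plates are read after 2 h at room temperature.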
* = called active by the depositor; u = inconclusive; x = no result given; ! = a repeat was not active. This is a sample that favours compounds with a hit; in the whole collection about 3.9% have one here. Calls follow the shape of the dose curve; as a rule, active = well fitted curve in the direction sought with a large enough effect; inconclusive = small, poorly fitted or top-dose-only effect, or another doubt; inactive = no such curve, though single readings can be large; an effect the other way counts as inactive or inconclusive. Potency is read from the fitted curve at half-maximal effect.

SMILES	BRCA1 expr up	Tb PFK inh	PLK1 PBD block	VDR inh
COc1ccc2c(c1)c1c(c(=O)n(Cc3ccccc3)c(=O)n1CC(=O)NCc1ccccc1Cl)n2C	x	x	x	15%
Cc1ccc2nc(Cl)c(/C=C/C(=O)c3ccco3)cc2c1	-53%	1%	-22%	18µM*
O=C(Cc1ccc(Br)cc1)N1CCCCCC1	10µM*	1%	-3%	-21%
CCc1c(C)nc(SCC(=O)N2CCCCC2CC)[nH]c1=O (centres undefined)	-22%	-8%	24µM*	u
CC(=O)c1ccccc1NC(=O)c1ccc(N2CCCC2=O)cc1	7.9µM*	-4%	-4%	u
O=C(Nc1ccccc1)Nc1cccc2nsnc12	-1%	u	-6%	1%
O=C(Cc1ccc(Oc2ccccc2)cc1)NO	-8%	x	x	x
CCN(CC)c1ccc(C(=O)OCC(=O)NC2CCCCC2C)cc1 (centres undefined)	0%	-1%	30µM*	-13%
CCOC(=O)/C(C#N)=C\c1cn(C)c2ccccc12	-47%	-3%	-17%	-15%
Cc1ccccc1NC(=S)NC(=O)CCc1ccccc1	12%	1%	-9%	-2%
CCOCCCn1c(=NC(=O)c2cccnc2)c(C(=O)OCC)cc2c(=O)n3ccccc3nc21	-12%	0%	19µM*!	u
O=S(=O)(Nc1cccc2cccnc12)C1CC1	-63%	x	x	-24%
CCOc1ccc(NC(=O)Cc2ccccc2)cc1	7.1µM*	-19%	-10%	-16%
COc1ccc(C2c3[nH]c4ccccc4c3CCN2C(=O)c2ccc(=O)n(C)n2)c(F)c1 (centres undefined)	-47%	-4%	2%	-7%
Cc1ccc(-c2[nH][nH]c(=O)c(=O)c2N=Nc2ccccc2)cc1	-2%	-1%	30µM*	-18%
CN(C)c1ccc(CNC(=O)CN2C(=O)c3cccnc3Oc3ccc(Cl)cc32)cc1	x	x	x	6%
O=C(Nc1ccccc1C(=O)O)c1cccc(S(=O)(=O)N2CCCC2)c1	x	x	x	-2%
COc1ccc(NC(=O)CSc2nc(-c3ccccc3)nc3c2Cc2c(CO)cnc(C)c2O3)cc1Cl	x	x	x	-10%
CCC(=O)N(Cc1ccco1)c1nc(-c2ccc(OC)cc2)cs1	42%	1%	-6%	-3%
CCc1c(C)sc(NC(=O)c2cc(-c3ccco3)on2)c1C#N	42%	2%	27µM*	u
COC(=O)c1ccc(NC2=CC(=O)CC(C)(C)C2)cc1	-68%	1%	3.4µM*	-22%
CCOc1ccc(CCNS(=O)(=O)c2cnc[nH]2)cc1OCC	9%	1%	27µM*	10%
COc1ccc(C(=O)NCC2(c3ccccc3)CCOCC2)cc1[N+](=O)[O-]	4%	-1%	12µM*	u
CCOc1ccc(CNC(=O)c2ccc3nc(CC)c(CC)nc3c2)cc1	x	x	x	11%
O=C(CSc1nc(-c2ccc(F)cc2)nc2c1Cc1ccccc1O2)Nc1ccc(C(=O)O)cc1	-29%	u	15µM*	-14%
SMILES	BRCA1 expr up	Tb PFK inh	PLK1 PBD block	VDR inh
CC(C)S(=O)(=O)N1CCCC(c2cc(C(=O)Nc3ccc(F)c(Cl)c3)no2)C1 (centres undefined)	u	x	-5%	x
CCNc1ccccc1CP(=O)(c1ccccc1)c1ccccc1O (centres undefined)	-5%	-7%	21µM*	20µM*
Nc1ccc2c3c(cccc13)C(=O)N(c1ccccc1)C2=O	14%	-2%	1.3µM*	-11%
COc1cc(-c2nnc3sc(-c4ccncc4)nn23)cc(OC)c1OC	-25%	x	12µM*	-16%
Cc1cc(/C(N)=N/OC(=O)c2ccc(Cl)cc2)no1	7.9µM*	2%	2%	2%
Cc1ccc2c(c1)NC(=O)C(CC(=O)Nc1ccccc1Cl)O2 (centres undefined)	x	x	x	-9%
